# Assay results as given in the supplement of paper PMC10646978.
# ± gives the standard deviation.
# Key:
# Settings in all cases: modulator concentration 10 µM
# [1] = tested on: RAW-Dual (murine macrophage reporter line); experiment: NF-kB reporter (SEAP) activity fold change vs agonist alone; higher = enhanced NF-kB activity
# How it was run: (§1)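 Overnight stimulation with a PRR agonist followed pre-incubation for 1 hour at 37 °C with compound at 10 μM final. This was done in RAW-Dual murine macrophage reporter cells seeded at 50 000 per well in 384-well plates. NF-κB (SEAP, QUANTI-Blue absorbance at 620 nm) and IRF (Lucia luciferase, QUANTI-Luc luminescence) were read from the supernatant. Each reporter's fold change relative to the mean agonist-only control on the same plate was averaged over replicate plates.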
# [2] = tested on: RAW-Dual (murine macrophage reporter line); experiment: IRF reporter (Lucia luciferase) activity fold change vs agonist alone; higher = enhanced IRF activity
# How it was run: as §1
# [3] = tested on: RAW-Dual (murine macrophage reporter line); experiment: viability score (confluency relative to resting cells, overnight) (fraction); higher = more viable, active = viable (0.7 or more)
# How it was run: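 Overnight exposure to 10 μM final compound was carried out on RAW-Dual macrophages in 384-well plates. IncuCyte software generated two confluency masks over all wells imaged with IncuCyte. The viability score gives confluency in relation to resting cells. A compound met the cutoff if each mask exceeded 70% of resting cells.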
# [4] = agonist: CpG ODN 1826 0.5 ug/mL
smiles,measurement,setting,value
O=C1C=C(c2c(O)ccc3ccccc23)c2ccccc2C1=O,NF-kB reporter,[1]; [4],1.19 ± 0.21
same,NF-kB reporter,[1]; agonist: LPS 0.1 ug/mL,0.399 ± 0.055
same,NF-kB reporter,[1]; agonist: MPLA […],1.66 ± 0.19
same,IRF reporter,[2]; agonist: 3'3'-cGAMP 10 ug/mL,0.0196 ± 0.0013
same,IRF reporter,[2]; agonist: LPS 0.1 ug/mL,1.44 ± 0.18
same,IRF reporter,[2]; agonist: MPLA […],0.656 ± 0.074
same,viability score,[3],0.556 (inactive)
CSc1cc(C=NO)c(SC)s1,NF-kB reporter,[1]; [4],0.874 ± 0.08
same,NF-kB reporter,[1]; agonist: LPS 0.1 ug/mL,0.799 ± 0.1
same,NF-kB reporter,[1]; agonist: MPLA […],0.886 ± 0.085
same,IRF reporter,[2]; agonist: 3'3'-cGAMP 10 ug/mL,0.713 ± 0.043
same,IRF reporter,[2]; agonist: LPS 0.1 ug/mL,0.975 ± 0.15
same,IRF reporter,[2]; agonist: MPLA […],1.01 ± 0.27
same,viability score,[3],0.285 (inactive)
COC(=O)C1=C(C)N(Cc2ccccc2)C(=O)C1,NF-kB reporter,[1]; [4],1.06 ± 0.17
same,NF-kB reporter,[1]; agonist: LPS 0.1 ug/mL,1.1 ± 0.14
same,NF-kB reporter,[1]; agonist: MPLA […],0.984 ± 0.18
same,IRF reporter,[2]; agonist: 3'3'-cGAMP 10 ug/mL,0.96 ± 0.039
same,IRF reporter,[2]; agonist: LPS 0.1 ug/mL,1.32 ± 0.15
same,IRF reporter,[2]; agonist: MPLA […],1.42 ± 0.3
same,viability score,[3],0.623 (inactive)
OCCN1CCN(C(c2cccs2)c2ccc3cccnc3c2O)CC1 (centres undefined),NF-kB reporter,[1]; [4],1.95 ± 0.14
same,NF-kB reporter,[1]; agonist: LPS 0.1 ug/mL,0.699 ± 0.036
same,NF-kB reporter,[1]; agonist: MPLA […],0.66 ± 0.048
same,IRF reporter,[2]; agonist: 3'3'-cGAMP 10 ug/mL,0.759 ± 0.049
same,IRF reporter,[2]; agonist: LPS 0.1 ug/mL,0.332 ± 0.027
same,IRF reporter,[2]; agonist: MPLA […],0.26 ± 0.021
same,viability score,[3],0.155 (inactive)
O=C(c1cc2nc(-c3ccccc3)cc(-c3ccccc3)n2n1)N1CCCCCC1,NF-kB reporter,[1]; [4],0.999 ± 0.081
same,NF-kB reporter,[1]; agonist: LPS 0.1 ug/mL,1.16 ± 0.077
same,NF-kB reporter,[1]; agonist: MPLA […],0.976 ± 0.065
same,IRF reporter,[2]; agonist: 3'3'-cGAMP 10 ug/mL,0.965 ± 0.035
same,IRF reporter,[2]; agonist: LPS 0.1 ug/mL,1.37 ± 0.19
same,IRF reporter,[2]; agonist: MPLA […],1.12 ± 0.078
same,viability score,[3],1.02 (active)
Cc1ccc(-c2nn(-c3ccccc3)cc2C=C(C#N)C(N)=O)o1,NF-kB reporter,[1]; [4],1.04 ± 0.26
same,NF-kB reporter,[1]; agonist: LPS 0.1 ug/mL,0.991 ± 0.081
same,NF-kB reporter,[1]; agonist: MPLA […],1 ± 0.081
same,IRF reporter,[2]; agonist: 3'3'-cGAMP 10 ug/mL,1.01 ± 0.041
same,IRF reporter,[2]; agonist: LPS 0.1 ug/mL,1.22 ± 0.2
same,IRF reporter,[2]; agonist: MPLA […],1.12 ± 0.11
same,viability score,[3],0.966 (active)
O=C(NCC(O)Cn1ccccc1=O)c1ccc(Cl)s1 (centres undefined),NF-kB reporter,[1]; [4],0.94 ± 0.1
same,NF-kB reporter,[1]; agonist: LPS 0.1 ug/mL,0.869 ± 0.087
same,NF-kB reporter,[1]; agonist: MPLA […],1.01 ± 0.087
same,IRF reporter,[2]; agonist: 3'3'-cGAMP 10 ug/mL,1.02 ± 0.047
same,IRF reporter,[2]; agonist: LPS 0.1 ug/mL,1.41 ± 0.09
same,IRF reporter,[2]; agonist: MPLA […],1.46 ± 0.12
same,viability score,[3],1 (active)
CSc1nnc2c(n1)[nH]c1c(C)cccc12,NF-kB reporter,[1]; [4],1.01 ± 0.082
same,NF-kB reporter,[1]; agonist: LPS 0.1 ug/mL,0.931 ± 0.096
same,NF-kB reporter,[1]; agonist: MPLA […],0.904 ± 0.098
same,IRF reporter,[2]; agonist: 3'3'-cGAMP 10 ug/mL,0.989 ± 0.066
same,IRF reporter,[2]; agonist: LPS 0.1 ug/mL,1.31 ± 0.25
same,IRF reporter,[2]; agonist: MPLA […],1.42 ± 0.33
same,viability score,[3],1.02 (active)
Oc1ccc(C=NCc2ccccc2)cc1,NF-kB reporter,[1]; [4],1.11 ± 0.12
same,NF-kB reporter,[1]; agonist: LPS 0.1 ug/mL,1.08 ± 0.079
same,NF-kB reporter,[1]; agonist: MPLA […],1.04 ± 0.038
same,IRF reporter,[2]; agonist: 3'3'-cGAMP 10 ug/mL,0.921 ± 0.11
same,IRF reporter,[2]; agonist: LPS 0.1 ug/mL,0.999 ± 0.05
same,IRF reporter,[2]; agonist: MPLA […],1.06 ± 0.19
same,viability score,[3],1 (active)
CC(C)c1noc(CN2CCC(n3nc(C(F)(F)F)n(C)c3=O)CC2)n1,NF-kB reporter,[1]; [4],0.975 ± 0.13
same,NF-kB reporter,[1]; agonist: LPS 0.1 ug/mL,1.11 ± 0.091
same,NF-kB reporter,[1]; agonist: MPLA […],0.939 ± 0.069
same,IRF reporter,[2]; agonist: 3'3'-cGAMP 10 ug/mL,0.993 ± 0.05
same,IRF reporter,[2]; agonist: LPS 0.1 ug/mL,1.08 ± 0.12
same,IRF reporter,[2]; agonist: MPLA […],1.15 ± 0.13
same,viability score,[3],1 (active)
Cn1nc(CNS(=O)(=O)c2cccc(C(F)(F)F)c2)c2c1CCCC2,NF-kB reporter,[1]; [4],0.981 ± 0.052
same,NF-kB reporter,[1]; agonist: LPS 0.1 ug/mL,0.98 ± 0.092
same,NF-kB reporter,[1]; agonist: MPLA […],1.21 ± 0.13
same,IRF reporter,[2]; agonist: 3'3'-cGAMP 10 ug/mL,0.987 ± 0.085
same,IRF reporter,[2]; agonist: LPS 0.1 ug/mL,1.06 ± 0.15
same,IRF reporter,[2]; agonist: MPLA […],1.05 ± 0.27
same,viability score,[3],0.926 (active)
Cc1cccc(C)c1N(CC(=O)Nc1ccc(-c2ncon2)cc1)C(=O)C1CCS(=O)(=O)CC1,NF-kB reporter,[1]; [4],1.06 ± 0.083
same,NF-kB reporter,[1]; agonist: LPS 0.1 ug/mL,0.939 ± 0.075
same,NF-kB reporter,[1]; agonist: MPLA […],1.05 ± 0.024
same,IRF reporter,[2]; agonist: 3'3'-cGAMP 10 ug/mL,0.976 ± 0.098
same,IRF reporter,[2]; agonist: LPS 0.1 ug/mL,0.997 ± 0.13
same,IRF reporter,[2]; agonist: MPLA […],0.982 ± 0.086
same,viability score,[3],0.999 (active)
